Experimental data reported in publication PMC7862700, “An all-to-all approach to the identification of sequence-specific readers for epigenetic DNA modifications on cytosine”.

Assays:
Assay in all cases: DAPPL (digital affinity profiling via proximity ligation, sequencing); 10 mM Tris-HCl pH 7.5, 50 mM NaCl, 1 mM DTT, 4% glycerol, room temperature, 30 min; GST-TFs on glutathione beads, 16-mer random dsDNA library, 0.1% formaldehyde crosslink after washing; high values mean tight binding
FLI1 = target: T1, FLI1 (Homo sapiens, UniProt Q01543 1-452); details: protein: recombinant; tags: N-terminal GST; dsDNA, one strand shown
T1 sequence: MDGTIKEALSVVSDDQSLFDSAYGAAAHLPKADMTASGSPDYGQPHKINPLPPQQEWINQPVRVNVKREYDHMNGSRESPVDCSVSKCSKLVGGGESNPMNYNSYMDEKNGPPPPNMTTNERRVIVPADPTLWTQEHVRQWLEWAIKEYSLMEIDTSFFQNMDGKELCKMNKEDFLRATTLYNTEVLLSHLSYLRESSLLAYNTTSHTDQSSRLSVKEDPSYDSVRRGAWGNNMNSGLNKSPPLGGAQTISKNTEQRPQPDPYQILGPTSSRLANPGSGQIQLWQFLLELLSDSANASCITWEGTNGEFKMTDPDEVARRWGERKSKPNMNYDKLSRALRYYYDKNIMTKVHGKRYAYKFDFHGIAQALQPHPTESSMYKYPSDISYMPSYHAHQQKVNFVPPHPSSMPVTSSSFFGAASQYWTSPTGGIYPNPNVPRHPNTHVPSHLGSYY
Outline: (§1)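 A tag-only sample was pooled with DNA-barcoded human transcription factors that had been expressed in yeast as GST fusions and captured on glutathione beads. The pools were incubated for 30 min at room temperature with 200 nmole of a random double-stranded 16-mer DNA library in Tris/NaCl/DTT/glycerol buffer, then washed, crosslinked with 0.1% formaldehyde, proximity-ligated (BsaI/T4 ligase, 1 h, 37 °C), PCR-amplified and sequenced on an Illumina NextSeq500. Binding signal is each hexamer's read frequency for a factor divided by its frequency for the tag-only sample.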

ELK1 = target: T2, ELK1 (Homo sapiens, UniProt P19419 1-428); details: protein: recombinant; tags: N-terminal GST; dsDNA, one strand shown
T2 sequence: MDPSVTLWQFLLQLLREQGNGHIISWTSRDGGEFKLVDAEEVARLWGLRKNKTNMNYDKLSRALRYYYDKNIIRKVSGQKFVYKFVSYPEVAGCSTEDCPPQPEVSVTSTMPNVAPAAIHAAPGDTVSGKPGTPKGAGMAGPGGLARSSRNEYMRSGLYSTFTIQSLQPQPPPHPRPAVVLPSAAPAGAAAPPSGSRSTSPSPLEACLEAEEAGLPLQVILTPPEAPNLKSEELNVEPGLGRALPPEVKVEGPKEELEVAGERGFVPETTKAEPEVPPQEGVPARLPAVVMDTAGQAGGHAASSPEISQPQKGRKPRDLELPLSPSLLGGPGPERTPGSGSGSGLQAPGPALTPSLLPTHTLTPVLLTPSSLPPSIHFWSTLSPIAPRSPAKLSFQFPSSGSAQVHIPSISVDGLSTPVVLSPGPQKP
Outline: as §1

ERG = target: T3, ERG (Homo sapiens, UniProt P11308 1-479); details: protein: recombinant; tags: N-terminal GST; dsDNA, one strand shown
T3 sequence: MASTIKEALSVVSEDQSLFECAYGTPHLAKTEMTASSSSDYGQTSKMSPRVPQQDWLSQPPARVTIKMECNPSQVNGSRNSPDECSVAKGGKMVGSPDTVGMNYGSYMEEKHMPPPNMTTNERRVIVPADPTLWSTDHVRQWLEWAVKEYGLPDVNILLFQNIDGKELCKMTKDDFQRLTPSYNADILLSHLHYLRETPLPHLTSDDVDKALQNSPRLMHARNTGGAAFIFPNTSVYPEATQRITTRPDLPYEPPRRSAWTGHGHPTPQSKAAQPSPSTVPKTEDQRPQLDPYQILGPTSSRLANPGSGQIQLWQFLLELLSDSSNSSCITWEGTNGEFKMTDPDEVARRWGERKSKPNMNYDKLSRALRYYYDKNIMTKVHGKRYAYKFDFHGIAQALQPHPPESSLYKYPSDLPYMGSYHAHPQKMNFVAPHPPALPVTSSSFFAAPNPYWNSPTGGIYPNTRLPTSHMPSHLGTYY
Outline: as §1

ELF1 = ELF1 (Homo sapiens, UniProt P32519 1-619); details: protein: recombinant; tags: N-terminal GST; dsDNA, one strand shown
Chain of ELF1 (P32519 whole entry): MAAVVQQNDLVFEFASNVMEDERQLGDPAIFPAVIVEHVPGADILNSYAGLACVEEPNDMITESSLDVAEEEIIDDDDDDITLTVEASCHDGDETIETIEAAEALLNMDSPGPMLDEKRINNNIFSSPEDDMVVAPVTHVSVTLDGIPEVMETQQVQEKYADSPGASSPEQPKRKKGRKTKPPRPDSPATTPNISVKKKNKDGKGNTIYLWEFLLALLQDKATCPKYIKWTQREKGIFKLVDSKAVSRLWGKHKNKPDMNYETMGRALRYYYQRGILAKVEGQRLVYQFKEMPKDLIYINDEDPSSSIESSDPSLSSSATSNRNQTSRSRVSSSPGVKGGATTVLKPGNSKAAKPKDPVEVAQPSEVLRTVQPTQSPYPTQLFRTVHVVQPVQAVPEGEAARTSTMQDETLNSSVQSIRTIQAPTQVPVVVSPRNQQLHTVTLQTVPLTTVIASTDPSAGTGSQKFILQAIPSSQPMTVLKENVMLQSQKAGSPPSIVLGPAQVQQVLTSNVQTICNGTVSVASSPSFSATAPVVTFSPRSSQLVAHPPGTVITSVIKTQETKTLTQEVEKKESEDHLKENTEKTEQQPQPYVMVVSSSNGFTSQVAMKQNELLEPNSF
Outline: as §1

EHF = target: T4, EHF (Homo sapiens, UniProt Q9NZC4 1-300); details: protein: recombinant; tags: N-terminal GST; dsDNA, one strand shown
T4 sequence: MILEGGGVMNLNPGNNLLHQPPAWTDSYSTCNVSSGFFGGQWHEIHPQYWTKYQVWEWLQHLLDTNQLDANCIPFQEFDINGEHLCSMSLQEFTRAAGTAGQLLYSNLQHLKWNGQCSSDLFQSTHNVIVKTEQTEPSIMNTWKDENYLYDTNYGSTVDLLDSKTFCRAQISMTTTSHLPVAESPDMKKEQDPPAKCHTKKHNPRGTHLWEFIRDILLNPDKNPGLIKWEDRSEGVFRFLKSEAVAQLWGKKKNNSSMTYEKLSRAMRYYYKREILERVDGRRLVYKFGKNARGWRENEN
Outline: as §1

SPI1 = SPI1 (Homo sapiens, UniProt P17947 1-270); details: protein: recombinant; tags: N-terminal GST; dsDNA, one strand shown
Outline: as §1

SPIB = SPIB (Homo sapiens, UniProt Q01892 1-262); details: protein: recombinant; tags: N-terminal GST; dsDNA, one strand shown
Chain of SPIB (Q01892 whole entry): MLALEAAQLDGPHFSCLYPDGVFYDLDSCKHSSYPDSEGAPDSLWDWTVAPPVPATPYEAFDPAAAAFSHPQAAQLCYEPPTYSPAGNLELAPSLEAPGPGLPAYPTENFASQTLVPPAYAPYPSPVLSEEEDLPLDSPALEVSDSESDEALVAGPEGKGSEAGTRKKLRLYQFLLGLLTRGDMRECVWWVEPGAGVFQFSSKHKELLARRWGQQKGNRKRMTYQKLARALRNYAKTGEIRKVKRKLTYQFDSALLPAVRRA
Outline: as §1

ELK3 = target: T5, ELK3 (Homo sapiens, UniProt P41970 1-407); details: protein: recombinant; tags: N-terminal GST; dsDNA, one strand shown
T5 sequence: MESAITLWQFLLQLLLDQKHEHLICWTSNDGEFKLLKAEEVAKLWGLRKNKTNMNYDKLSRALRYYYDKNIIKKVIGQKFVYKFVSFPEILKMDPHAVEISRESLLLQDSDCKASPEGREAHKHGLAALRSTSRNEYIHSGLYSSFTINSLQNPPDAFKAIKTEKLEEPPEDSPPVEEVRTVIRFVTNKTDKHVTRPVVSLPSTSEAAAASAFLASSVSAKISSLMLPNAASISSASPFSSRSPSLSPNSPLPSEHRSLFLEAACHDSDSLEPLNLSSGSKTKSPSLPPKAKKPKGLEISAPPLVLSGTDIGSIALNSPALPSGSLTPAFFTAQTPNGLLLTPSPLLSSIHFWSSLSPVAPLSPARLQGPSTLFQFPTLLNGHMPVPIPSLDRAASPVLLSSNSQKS
Outline: as §1

FEV = target: T6, FEV (Homo sapiens, UniProt Q99581 1-238); details: protein: recombinant; tags: N-terminal GST; dsDNA, one strand shown
T6 sequence: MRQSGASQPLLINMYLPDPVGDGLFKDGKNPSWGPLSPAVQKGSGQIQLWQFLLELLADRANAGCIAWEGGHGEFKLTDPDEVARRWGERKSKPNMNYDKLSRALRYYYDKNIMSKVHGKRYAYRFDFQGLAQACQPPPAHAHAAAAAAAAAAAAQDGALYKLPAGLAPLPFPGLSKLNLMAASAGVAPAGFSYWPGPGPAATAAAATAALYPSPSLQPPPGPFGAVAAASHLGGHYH
Outline: as §1

ETV5 = ETV5 (Homo sapiens, UniProt P41161 1-510); details: protein: recombinant; tags: N-terminal GST; dsDNA, one strand shown
Chain of ETV5 (P41161 whole entry): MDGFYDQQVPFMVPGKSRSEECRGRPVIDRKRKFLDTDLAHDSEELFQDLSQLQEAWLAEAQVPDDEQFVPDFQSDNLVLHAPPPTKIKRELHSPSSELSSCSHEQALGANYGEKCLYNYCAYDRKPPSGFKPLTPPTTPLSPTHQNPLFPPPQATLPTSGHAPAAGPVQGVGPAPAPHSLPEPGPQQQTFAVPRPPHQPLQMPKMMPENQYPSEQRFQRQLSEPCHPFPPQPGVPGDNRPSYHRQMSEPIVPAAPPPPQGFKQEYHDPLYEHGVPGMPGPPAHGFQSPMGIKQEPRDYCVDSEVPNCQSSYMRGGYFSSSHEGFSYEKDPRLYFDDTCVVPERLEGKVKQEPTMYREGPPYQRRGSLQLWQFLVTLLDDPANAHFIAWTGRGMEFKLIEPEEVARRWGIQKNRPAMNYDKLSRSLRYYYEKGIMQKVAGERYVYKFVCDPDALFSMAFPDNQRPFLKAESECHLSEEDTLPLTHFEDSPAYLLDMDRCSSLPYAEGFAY
Outline: as §1

HSF1 = HSF1 (Homo sapiens, UniProt Q00613 1-529); details: protein: recombinant; tags: N-terminal GST; chain copies: 3; dsDNA, one strand shown
Chain of HSF1 (Q00613 whole entry): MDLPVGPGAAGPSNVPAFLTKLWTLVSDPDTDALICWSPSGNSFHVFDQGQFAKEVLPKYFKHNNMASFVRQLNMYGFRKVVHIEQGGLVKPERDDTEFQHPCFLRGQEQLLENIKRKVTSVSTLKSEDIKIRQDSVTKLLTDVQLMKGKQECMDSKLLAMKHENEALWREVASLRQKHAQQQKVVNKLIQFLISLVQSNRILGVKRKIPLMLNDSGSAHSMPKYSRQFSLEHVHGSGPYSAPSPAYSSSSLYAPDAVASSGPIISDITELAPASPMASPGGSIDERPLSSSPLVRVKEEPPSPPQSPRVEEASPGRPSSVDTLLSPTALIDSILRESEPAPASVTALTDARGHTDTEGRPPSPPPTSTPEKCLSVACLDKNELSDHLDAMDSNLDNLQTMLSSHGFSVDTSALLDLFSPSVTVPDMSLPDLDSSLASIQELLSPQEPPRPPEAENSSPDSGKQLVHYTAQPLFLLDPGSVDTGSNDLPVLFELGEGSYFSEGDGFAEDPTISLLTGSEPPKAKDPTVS
Outline: as §1

ELF4 = ELF4 (Homo sapiens, UniProt Q99607 1-663); details: protein: recombinant; tags: N-terminal GST; dsDNA, one strand shown
Chain of ELF4 (Q99607 whole entry): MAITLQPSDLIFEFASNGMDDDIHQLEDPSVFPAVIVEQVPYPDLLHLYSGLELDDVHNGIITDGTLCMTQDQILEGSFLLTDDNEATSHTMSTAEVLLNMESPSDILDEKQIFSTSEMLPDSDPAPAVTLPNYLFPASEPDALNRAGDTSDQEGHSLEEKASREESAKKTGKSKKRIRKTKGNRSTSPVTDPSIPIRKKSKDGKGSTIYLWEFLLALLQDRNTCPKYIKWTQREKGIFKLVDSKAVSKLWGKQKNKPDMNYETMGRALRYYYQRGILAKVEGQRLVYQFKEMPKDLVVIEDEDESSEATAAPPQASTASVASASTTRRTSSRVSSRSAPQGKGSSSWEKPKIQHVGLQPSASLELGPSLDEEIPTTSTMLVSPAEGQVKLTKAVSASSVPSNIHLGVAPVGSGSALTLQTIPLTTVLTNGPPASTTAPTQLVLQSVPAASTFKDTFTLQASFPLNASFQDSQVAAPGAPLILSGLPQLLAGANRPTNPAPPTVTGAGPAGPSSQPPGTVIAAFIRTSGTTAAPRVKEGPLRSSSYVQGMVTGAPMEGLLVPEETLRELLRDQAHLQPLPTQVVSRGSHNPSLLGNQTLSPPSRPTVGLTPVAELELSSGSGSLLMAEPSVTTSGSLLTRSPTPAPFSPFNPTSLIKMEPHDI
Outline: as §1

ELK4 = target: T7, ELK4 (Homo sapiens, UniProt P28324-2 1-405); details: protein: recombinant; tags: N-terminal GST; dsDNA, one strand shown
T7 sequence: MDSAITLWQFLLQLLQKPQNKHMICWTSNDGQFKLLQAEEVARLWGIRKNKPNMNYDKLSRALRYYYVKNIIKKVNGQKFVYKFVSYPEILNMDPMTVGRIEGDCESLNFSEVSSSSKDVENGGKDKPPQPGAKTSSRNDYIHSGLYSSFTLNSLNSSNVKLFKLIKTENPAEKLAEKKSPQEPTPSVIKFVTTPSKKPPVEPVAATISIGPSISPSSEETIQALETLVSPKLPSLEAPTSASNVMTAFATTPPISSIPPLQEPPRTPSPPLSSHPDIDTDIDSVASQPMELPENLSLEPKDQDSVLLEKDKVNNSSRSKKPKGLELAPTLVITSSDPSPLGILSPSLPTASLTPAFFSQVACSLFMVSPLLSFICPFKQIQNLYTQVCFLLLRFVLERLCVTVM
Outline: as §1

ETV2 = target: T8, ETV2 (Homo sapiens, UniProt O00321 1-342); details: protein: recombinant; tags: N-terminal GST; dsDNA, one strand shown
T8 sequence: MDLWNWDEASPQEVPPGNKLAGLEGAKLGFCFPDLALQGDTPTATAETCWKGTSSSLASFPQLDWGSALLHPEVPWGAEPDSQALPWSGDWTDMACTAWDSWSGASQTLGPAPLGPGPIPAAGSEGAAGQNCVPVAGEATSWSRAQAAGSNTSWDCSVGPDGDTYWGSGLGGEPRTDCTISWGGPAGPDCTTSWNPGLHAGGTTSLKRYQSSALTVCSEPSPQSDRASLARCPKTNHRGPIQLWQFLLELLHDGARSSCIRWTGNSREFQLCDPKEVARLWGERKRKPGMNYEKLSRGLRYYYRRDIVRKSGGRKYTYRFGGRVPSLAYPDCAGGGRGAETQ
Outline: as §1

ELF3 = target: T9, ELF3 (Homo sapiens, UniProt P78545 1-371); details: protein: recombinant; tags: N-terminal GST; dsDNA, one strand shown
T9 sequence: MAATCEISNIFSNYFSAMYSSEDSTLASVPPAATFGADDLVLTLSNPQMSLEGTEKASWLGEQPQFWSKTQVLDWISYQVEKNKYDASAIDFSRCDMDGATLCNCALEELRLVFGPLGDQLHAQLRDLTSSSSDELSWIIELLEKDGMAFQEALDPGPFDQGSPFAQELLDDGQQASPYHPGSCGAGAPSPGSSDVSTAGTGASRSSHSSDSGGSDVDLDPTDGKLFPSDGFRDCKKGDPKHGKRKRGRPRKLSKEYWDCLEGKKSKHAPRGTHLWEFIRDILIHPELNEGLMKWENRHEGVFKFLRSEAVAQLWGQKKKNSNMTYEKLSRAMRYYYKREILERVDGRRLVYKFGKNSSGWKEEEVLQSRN
Outline: as §1

CRX = CRX (Homo sapiens, UniProt O43186 1-299); details: protein: recombinant; tags: N-terminal GST; dsDNA, one strand shown
Chain of CRX (O43186 whole entry): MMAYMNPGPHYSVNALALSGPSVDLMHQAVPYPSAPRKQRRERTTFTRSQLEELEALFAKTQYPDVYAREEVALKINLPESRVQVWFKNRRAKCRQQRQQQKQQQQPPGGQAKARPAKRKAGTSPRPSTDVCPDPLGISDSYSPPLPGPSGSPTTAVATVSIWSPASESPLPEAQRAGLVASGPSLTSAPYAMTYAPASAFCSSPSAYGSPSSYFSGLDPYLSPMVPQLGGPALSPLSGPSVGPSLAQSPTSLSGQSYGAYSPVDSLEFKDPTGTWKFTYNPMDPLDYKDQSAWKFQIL
Outline: as §1

ETV1 = ETV1 (Homo sapiens, UniProt P50549 1-477); details: protein: recombinant; tags: N-terminal GST; dsDNA, one strand shown
Chain of ETV1 (P50549 whole entry): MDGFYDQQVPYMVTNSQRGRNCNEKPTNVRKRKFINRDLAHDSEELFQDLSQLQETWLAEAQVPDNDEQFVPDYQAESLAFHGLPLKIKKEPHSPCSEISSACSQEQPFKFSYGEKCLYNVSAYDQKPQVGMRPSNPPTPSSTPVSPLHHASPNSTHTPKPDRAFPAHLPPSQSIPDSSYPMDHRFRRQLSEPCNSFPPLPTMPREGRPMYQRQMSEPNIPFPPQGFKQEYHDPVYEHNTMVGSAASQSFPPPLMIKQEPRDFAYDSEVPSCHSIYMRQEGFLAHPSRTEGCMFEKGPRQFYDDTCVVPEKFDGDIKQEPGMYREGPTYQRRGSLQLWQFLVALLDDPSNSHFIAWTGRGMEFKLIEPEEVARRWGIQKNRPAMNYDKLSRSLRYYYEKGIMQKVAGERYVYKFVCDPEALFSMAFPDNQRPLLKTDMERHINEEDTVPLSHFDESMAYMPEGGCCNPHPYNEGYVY
Outline: as §1

GABPA = target: T10, GABPA (Homo sapiens, UniProt Q06546 1-454); details: protein: recombinant; tags: N-terminal GST; dsDNA, one strand shown
T10 sequence: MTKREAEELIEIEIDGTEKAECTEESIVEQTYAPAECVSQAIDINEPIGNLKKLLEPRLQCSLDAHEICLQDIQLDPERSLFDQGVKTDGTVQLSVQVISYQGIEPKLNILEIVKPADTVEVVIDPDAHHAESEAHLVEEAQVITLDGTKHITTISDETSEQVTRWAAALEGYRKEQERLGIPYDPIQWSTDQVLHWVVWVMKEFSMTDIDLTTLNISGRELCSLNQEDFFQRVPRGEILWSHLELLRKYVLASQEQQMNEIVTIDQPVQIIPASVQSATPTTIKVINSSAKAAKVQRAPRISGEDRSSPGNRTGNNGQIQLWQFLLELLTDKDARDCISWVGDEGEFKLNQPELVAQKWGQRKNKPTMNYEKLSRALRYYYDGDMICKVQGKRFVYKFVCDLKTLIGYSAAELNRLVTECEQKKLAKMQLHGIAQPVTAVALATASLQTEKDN
Outline: as §1

Row | Sequence | binding signal (FLI1) | binding signal (ELK1) | binding signal (ERG) | binding signal (ELF1) | binding signal (EHF) | binding signal (SPI1) | binding signal (SPIB) | binding signal (ELK3) | binding signal (FEV) | binding signal (ETV5) | binding signal (HSF1) | binding signal (ELF4) | binding signal (ELK4) | binding signal (ETV2) | binding signal (ELF3) | binding signal (CRX) | binding signal (ETV1) | binding signal (GABPA)
1 | TAACAG | 1.06 fold enrichment (6-mer frequency, TF over GST control) | 1.05 fold enrichment (6-mer frequency, TF over GST control) | 1.01 fold enrichment (6-mer frequency, TF over GST control) | 1.09 fold enrichment (6-mer frequency, TF over GST control) | 1.07 fold enrichment (6-mer frequency, TF over GST control) | 1.11 fold enrichment (6-mer frequency, TF over GST control) | 1.09 fold enrichment (6-mer frequency, TF over GST control) | 1.07 fold enrichment (6-mer frequency, TF over GST control) | 1.05 fold enrichment (6-mer frequency, TF over GST control) | 1.04 fold enrichment (6-mer frequency, TF over GST control) | 1.02 fold enrichment (6-mer frequency, TF over GST control) | 1.09 fold enrichment (6-mer frequency, TF over GST control) | 1.12 fold enrichment (6-mer frequency, TF over GST control) | 1.02 fold enrichment (6-mer frequency, TF over GST control) | 1.09 fold enrichment (6-mer frequency, TF over GST control) | 1.3 fold enrichment (6-mer frequency, TF over GST control) | 1.09 fold enrichment (6-mer frequency, TF over GST control) | 
2 | GTTTTA | 1.17 fold enrichment (6-mer frequency, TF over GST control) | 1.05 fold enrichment (6-mer frequency, TF over GST control) | 1.07 fold enrichment (6-mer frequency, TF over GST control) | 1.07 fold enrichment (6-mer frequency, TF over GST control) | 1.11 fold enrichment (6-mer frequency, TF over GST control) | 1.12 fold enrichment (6-mer frequency, TF over GST control) | 1.16 fold enrichment (6-mer frequency, TF over GST control) | 1.08 fold enrichment (6-mer frequency, TF over GST control) | 1.08 fold enrichment (6-mer frequency, TF over GST control) | 1.07 fold enrichment (6-mer frequency, TF over GST control) | 1.17 fold enrichment (6-mer frequency, TF over GST control) | 1.15 fold enrichment (6-mer frequency, TF over GST control) | 1.07 fold enrichment (6-mer frequency, TF over GST control) | 1.1 fold enrichment (6-mer frequency, TF over GST control) | 1.06 fold enrichment (6-mer frequency, TF over GST control) | 1.41 fold enrichment (6-mer frequency, TF over GST control) | 1.13 fold enrichment (6-mer frequency, TF over GST control) | 1.14 fold enrichment (6-mer frequency, TF over GST control)
